Counter-ions that a name gives are not always drawn. ± gives the uncertainty stated by the source.
system: NCC-PMP1-C1; assay: cell viability relative to DMSO control; higher = less growth inhibition; settings: 10 µM; 72 h
Method: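 NCC-PMP1-C1 pseudomyxoma peritonei cells were seeded in 384-well plates coated with Matrigel and MEF (1e4 cells). Viability was read after 72 h by CCK-8 and expressed as % of the DMSO control, mean ± SD of duplicates.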

Row | SMILES | cell viability [%]
1 | CNC(=O)c1ccc(-c2cnc3ncc(Cc4ccc5ncccc5c4)n3n2)cc1F | 108 ± 9.8
2 | CCCCNC(=O)NS(=O)(=O)c1ccc(C)cc1 [Tolbutamide] | 96.4 ± 6.1
3 | CC(C)C[C@H](NC(=O)[C@H](Cc1ccccc1)NC(=O)c1cnccn1)B(O)O [Bortezomib (PS-341)] | -0.129 ± 0.47
4 | CC(=O)O[C@]1(C(C)=O)CC[C@H]2[C@@H]3C=C(C)C4=CC(=O)CC[C@]4(C)[C@H]3CC[C@@]21C [Megestrol Acetate] | 91.4 ± 16
5 | CC/C(=C(/CC)c1ccc(O)cc1)c1ccc(O)cc1 [Diethylstilbestrol] | 121.2 ± 0.53
6 | CC(C)c1nc(CN(C)C(=O)N[C@@H](CCN2CCOCC2)C(=O)N[C@H](CC[C@H](Cc2ccccc2)NC(=O)OCc2cncs2)Cc2ccccc2)cs1 [Cobicistat (GS-9350)] | 83.8 ± 3.1
7 | Cc1cccc(N(C)C(=S)Oc2ccc3ccccc3c2)c1 [Tolnaftate] | 101 ± 19
8 | CO[C@H](C(=O)[C@@H](O)[C@@H](C)O)[C@@H]1Cc2cc3cc(O[C@H]4C[C@@H](O[C@H]5C[C@@H](O)[C@H](O)[C@@H](C)O5)[C@H](O)[C@@H](C)O4)c(C)c(O)c3c(O)c2C(=O)[C@H]1O[C@H]1C[C@@H](O[C@H]2C[C@@H](O[C@H]3C[C@](C)(O)[C@H](O)[C@@H](C)O3)[C@H](O)[C@@H](C)O2)[C@H](O)[C@@H](C)O1 [Mithramycin A] | 7.11 ± 5.3
9 | Nc1nc2[nH]cc(CCc3ccc(C(=O)N[C@@H](CCC(=O)O)C(=O)O)cc3)c2c(=O)[nH]1 [Pemetrexed Disodium Hydrate] | 101 ± 18
10 | CCN(CC)CCNC(=O)c1c(C)[nH]c(/C=C2\C(=O)Nc3ccc(F)cc32)c1C [Sunitinib] | 35.5 ± 3.6
11 | Nc1ncn([C@H]2C[C@H](O)[C@@H](CO)O2)c(=O)n1 [Decitabine] | 95.2 ± 0.53
12 | COc1cccc2c1C(=O)c1c(O)c3c(c(O)c1C2=O)C[C@@](O)(C(=O)CO)C[C@@H]3O[C@H]1C[C@H](N)[C@H](O)[C@H](C)O1 [Doxorubicin (Adriamycin)] | 3.06 ± 0.067
13 | Cn1nnc2c(C(N)=O)ncn2c1=O [Temozolomide] | 118 ± 5.8
14 | CCOc1cc(C(C)(C)C)ccc1C1=N[C@@](C)(c2ccc(Cl)cc2)[C@@](C)(c2ccc(Cl)cc2)N1C(=O)N1CCN(CCCS(C)(=O)=O)CC1 | 52.5 ± 3.1
15 | Cc1ccc(C(=O)Nc2ccc(CN3CCN(C)CC3)c(C(F)(F)F)c2)cc1C#Cc1cnc2cccnn12 | 1.8 ± 0.67
16 | CCC(C)n1ncn(-c2ccc(N3CCN(c4ccc(OCC5COC(Cn6cncn6)(c6ccc(Cl)cc6Cl)O5)cc4)CC3)cc2)c1=O (stereo not given) [Itraconazole] | 81.9 ± 2.1
17 | Nc1cccc2c1CN(C1CCC(=O)NC1=O)C2=O (stereo not given) [Lenalidomide] | 106 ± 3.2
18 | COc1cc2ncnc(Nc3ccc(F)c(Cl)c3)c2cc1NC(=O)/C=C/CN1CCCCC1 | 68.1 ± 1.6
19 | CN(C)/N=N/c1[nH]cnc1C(N)=O [Dacarbazine] | 111.7 ± 1.1
20 | COc1cc(OC)cc(N(CCNC(C)C)c2ccc3ncc(-c4cnn(C)c4)nc3c2)c1 [Erdafitinib] | 59.1 ± 2.4

Row | SMILES | cell viability [%]
21 | CCN(CC)CCNC(=O)c1c(C)[nH]c(/C=C2\C(=O)Nc3ccc(F)cc32)c1C [Sunitinib Malate] | 50.6 ± 16
22 | O=C(/C=C/c1cccc(S(=O)(=O)Nc2ccccc2)c1)NO [Belinostat (PXD101)] | 7.52 ± 0.13
23 | C[C@]12CC[C@@H]3c4ccc(O)cc4C[C@@H](CCCCCCCCC[S+]([O-])CCCC(F)(F)C(F)(F)F)[C@H]3[C@@H]1CC[C@@H]2O (stereo not given in full) [Fulvestrant] | -7.846 ± 0.067
24 | CC(=O)OCC(=O)[C@@]1(O)CC[C@H]2[C@@H]3CCC4=CC(=O)CC[C@]4(C)[C@H]3C(=O)C[C@@]21C [Cortisone acetate] | 114 ± 4.4
25 | S=c1[nH]cnc2nc[nH]c12 [Mercaptopurine (6-MP)] | -6.45
26 | COc1cc2nccc(Oc3ccc(NC(=O)NC4CC4)c(Cl)c3)c2cc1C(N)=O [Lenvatinib (E7080)] | 69.6 ± 2
27 | O=C1c2c(O)ccc(O)c2C(=O)c2c(NCCNCCO)ccc(NCCNCCO)c21 [Mitoxantrone 2HCl] | 2.67 ± 1.1
28 | COc1cc2nccc(Oc3ccc(NC(=O)Nc4cc(C)on4)c(Cl)c3)c2cc1OC [Tivozanib (AV-951)] | 60.7 ± 11
29 | COc1cc([C@@H]2c3cc4c(cc3[C@@H](O[C@@H]3O[C@@H]5CO[C@@H](c6cccs6)O[C@H]5[C@H](O)[C@H]3O)[C@H]3COC(=O)[C@H]23)OCO4)cc(OC)c1O [Teniposide] | 13.5 ± 1.5
30 | CN1CCN(c2ccc(C(=O)Nc3n[nH]c4ccc(Cc5cc(F)cc(F)c5)cc34)c(NC3CCOCC3)c2)CC1 [Entrectinib (RXDX-101)] | -0.545 ± 0.059
31 | CC(=O)Oc1ccccc1C(=O)O [Aspirin] | 110 ± 4.8
32 | CC#CCn1c(N2CCC[C@@H](N)C2)nc2c1c(=O)n(Cc1nc(C)c3ccccc3n1)c(=O)n2C [Linagliptin] | 94.5 ± 11
33 | CN(CCOc1ccc(CC2SC(=O)NC2=O)cc1)c1ccccn1 (stereo not given) [Rosiglitazone] | 101 ± 3.3
34 | Oc1ncnc2[nH]ncc12 [Allopurinol] | 123 ± 13
35 | C=CC(=O)Nc1cc2c(Nc3ccc(F)c(Cl)c3)ncnc2cc1OCCCN1CCOCC1 [Canertinib(CI-1033)] | 92.8 ± 7.2
36 | COc1cccc2c1C(=O)c1c(O)c3c(c(O)c1C2=O)C[C@@](O)(C(=O)CO)C[C@@H]3O[C@H]1C[C@H](N)[C@@H](O)[C@H](C)O1 [Epirubicin HCl] | 3.6 ± 0.6
37 | CCN1CCN(Cc2ccc(Nc3ncc(F)c(-c4cc(F)c5nc(C)n(C(C)C)c5c4)n3)nc2)CC1 [Abemaciclib] | 65.2 ± 4.2
38 | O=C(c1cc(Cc2n[nH]c(=O)c3ccccc23)ccc1F)N1CCN(C(=O)C2CC2)CC1 | 92.3 ± 8.4
39 | C[C@@H]1CCN(C(=O)CC#N)C[C@@H]1N(C)c1ncnc2[nH]ccc12 | 77.2 ± 22
40 | CC[C@H]1OC(=O)[C@H](C)[C@@H](O[C@H]2C[C@@](C)(OC)[C@@H](O)[C@H](C)O2)[C@H](C)[C@@H](O[C@@H]2O[C@H](C)C[C@H](N(C)C)[C@H]2O)[C@](C)(O)C[C@@H](C)CN(C)[C@H](C)[C@@H](O)[C@]1(C)O [Azithromycin] | 123 ± 2.7

Reference: the supplement of paper PMC8877412
